MLLE-PAM2 inh: inhibitors of microRNA-mediated deadenylation, human PABP1 MLLE binding; P11940; GST-MLLE / FITC-PAM2 fluorescence polarization; inhibition, % at 20 µM; 360,000 tested, 0.36% active; AID 588489; in the data active = inhibition above about 35%, passing the limit was not always enough;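 note: plate controls were DMSO wells with GST-MLLE for no effect and wells lacking GST-MLLE protein for full effect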
PABP polyA inh: blocks human PABP binding to poly(A) RNA | P11940 | calls only at 35 µM | fluorescence polarization | AID 2014 | 290,000 tested, 1% active;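 note: calls also rest on retests at 20 µM and on dose response follow-up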
PERK inh: blocks human PERK kinase; 220,000 tested, 0.17% active; inhibition, % at 5.6 µM; AID 1416; CHO PERK-DD fusion, SEAP luminescence translation reporter;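 active = inhibition above the mean inhibition of all tested compounds plus 3 SD, set separately per screening campaign, cut at about 2.9% in these data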;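 note: PERK kinase domain activated by AP20187 dimerizer at 100 nM; 0% = DMSO with dimerizer and 100% = rapamycin at 8.4 µM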
eIF4E-4G inh: blocks eIF4E binding to eIF4G. P63073+Q04637. TR-FRET eIF4E-eIF4GI(517-606) binding, 2 h. inhibition, % at 21.7 µM. 220,000 tested, 0.37% active;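 active = inhibition above about 30%, limit read from the data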;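 note: 0% = full FRET control wells and 100% = background wells lacking eIF4GI fragment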
Target sequence (P63073 whole entry, looked up, the tested form may be a part): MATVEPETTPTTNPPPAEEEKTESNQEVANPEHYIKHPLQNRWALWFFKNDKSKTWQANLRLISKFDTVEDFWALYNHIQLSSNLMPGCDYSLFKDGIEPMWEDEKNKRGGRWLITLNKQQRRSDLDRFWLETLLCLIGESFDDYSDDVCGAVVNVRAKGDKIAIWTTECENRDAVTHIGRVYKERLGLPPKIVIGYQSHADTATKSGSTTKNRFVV
Target sequence (Q04637 whole entry, looked up, the tested form may be a part): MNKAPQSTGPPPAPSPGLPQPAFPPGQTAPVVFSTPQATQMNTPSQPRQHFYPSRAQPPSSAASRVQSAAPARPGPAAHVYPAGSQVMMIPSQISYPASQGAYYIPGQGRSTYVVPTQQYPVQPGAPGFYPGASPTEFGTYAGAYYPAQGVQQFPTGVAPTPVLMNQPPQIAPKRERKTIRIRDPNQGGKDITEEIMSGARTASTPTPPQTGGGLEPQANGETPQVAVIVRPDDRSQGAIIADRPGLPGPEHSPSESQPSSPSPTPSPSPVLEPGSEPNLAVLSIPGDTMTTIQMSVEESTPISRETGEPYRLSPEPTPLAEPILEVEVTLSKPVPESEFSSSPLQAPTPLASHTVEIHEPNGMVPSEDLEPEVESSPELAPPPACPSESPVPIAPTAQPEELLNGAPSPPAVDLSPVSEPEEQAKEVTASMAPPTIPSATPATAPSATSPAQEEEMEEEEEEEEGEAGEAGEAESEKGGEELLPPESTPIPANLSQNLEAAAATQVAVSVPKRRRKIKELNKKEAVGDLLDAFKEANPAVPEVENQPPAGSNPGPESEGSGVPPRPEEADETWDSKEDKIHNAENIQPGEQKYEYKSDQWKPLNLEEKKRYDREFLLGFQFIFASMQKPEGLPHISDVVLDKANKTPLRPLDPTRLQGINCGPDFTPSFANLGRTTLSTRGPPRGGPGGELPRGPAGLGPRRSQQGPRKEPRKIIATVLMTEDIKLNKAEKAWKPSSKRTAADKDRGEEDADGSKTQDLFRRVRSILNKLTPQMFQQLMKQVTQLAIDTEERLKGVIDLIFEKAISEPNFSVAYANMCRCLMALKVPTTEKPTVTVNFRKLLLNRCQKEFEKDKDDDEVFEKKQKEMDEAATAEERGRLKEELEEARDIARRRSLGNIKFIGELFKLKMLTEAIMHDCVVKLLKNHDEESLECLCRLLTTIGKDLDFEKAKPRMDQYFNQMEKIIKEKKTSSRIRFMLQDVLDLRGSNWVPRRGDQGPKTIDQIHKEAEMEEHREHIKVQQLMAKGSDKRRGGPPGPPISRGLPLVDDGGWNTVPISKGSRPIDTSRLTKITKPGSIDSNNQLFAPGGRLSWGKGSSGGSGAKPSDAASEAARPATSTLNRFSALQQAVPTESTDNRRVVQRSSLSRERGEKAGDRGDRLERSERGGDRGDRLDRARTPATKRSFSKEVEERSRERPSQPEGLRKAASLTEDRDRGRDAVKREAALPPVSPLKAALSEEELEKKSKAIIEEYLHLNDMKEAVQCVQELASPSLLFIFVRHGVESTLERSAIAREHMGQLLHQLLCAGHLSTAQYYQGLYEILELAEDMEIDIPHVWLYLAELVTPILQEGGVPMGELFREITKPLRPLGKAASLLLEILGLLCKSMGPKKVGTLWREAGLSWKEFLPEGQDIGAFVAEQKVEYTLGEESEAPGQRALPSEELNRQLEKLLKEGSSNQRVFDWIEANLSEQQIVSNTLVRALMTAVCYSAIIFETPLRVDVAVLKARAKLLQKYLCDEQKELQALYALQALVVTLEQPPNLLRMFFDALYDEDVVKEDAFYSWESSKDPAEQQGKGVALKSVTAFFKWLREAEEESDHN
eIF4H FP inh: inhibitors of RNA binding by human eIF4H. eIF4H fluorescence polarization binding assay. inhibition, % at 35 µM. 290,000 tested, 0.94% active;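 note: calls also rest on retests at 20 µM and on dose response follow-up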
* marks the source's active call; other numbers are inactive results; ! = not confirmed by another sample. The list is not random: actives were taken first. Their share in the collection is about 1.6%. Unless noted, the rule behind the calls is not given here.

`O=C(NC(=S)Nc1cccc2cccnc12)c1ccccc1` gave MLLE-PAM2 inh 39.1*, PABP polyA inh inactive, PERK inh 1.4, eIF4E-4G inh -0.5 and eIF4H FP inh 4.2.
`COc1cc(/C=C2\SC(=O)N(c3ccc(Cl)cc3)C2=O)cc([N+](=O)[O-])c1O` gave MLLE-PAM2 inh -4.2, PABP polyA inh inactive, PERK inh -0.1, eIF4E-4G inh 71.4* and eIF4H FP inh 95.5*.
Screening Cc1cnc(NC(=O)C2CCC(C(C)(C)C)CC2)s1 (centres undefined) returned MLLE-PAM2 inh 10.4, PABP polyA inh inactive and eIF4H FP inh 1.1.
`Cc1cc[n+](-c2nc3ccccc3nc2C(=C=[N-])C#N)cc1` gave MLLE-PAM2 inh -12.7, PABP polyA inh active, PERK inh 0.4, eIF4E-4G inh 11.3 and eIF4H FP inh 69.5*.
Screening O=C(NC(=S)Nc1ccc(S(=O)(=O)Nc2nccs2)cc1)c1ccc(F)c(F)c1 returned MLLE-PAM2 inh 16.7, PABP polyA inh inactive, PERK inh 0.9, eIF4E-4G inh -1.3 and eIF4H FP inh 4.8.
For CCOC(=O)c1c(C)oc2c1c(C=NCCO)c(O)c1ccccc12 the results were MLLE-PAM2 inh 51.7*, PABP polyA inh inactive, PERK inh -0.2, eIF4E-4G inh 2.1 and eIF4H FP inh inconclusive.
`Cc1cc(C)n2c(SC/C(O)=C(\C#N)c3nc4ccccc4[nH]3)nnc2n1` gave MLLE-PAM2 inh -23.0, PABP polyA inh active, PERK inh -0.5, eIF4E-4G inh 9.3 and eIF4H FP inh 79.7*.
Screening CCCCc1cc(=O)oc2cc(C)cc(OCC(=O)NCc3cccnc3)c12 returned MLLE-PAM2 inh 12.3, PABP polyA inh inactive and eIF4H FP inh -10.8.
Screening O=C(CNC(=O)c1cccc(OC(F)F)c1)OCc1cc(=O)n2cc(Br)ccc2n1 returned MLLE-PAM2 inh -31.6, PABP polyA inh active, PERK inh 0.3, eIF4E-4G inh 5.8 and eIF4H FP inh 70.5.
COc1ccc(CN2CCNC(=O)C2CC(=O)NCCC2=CCCCC2)c(F)c1 (centres undefined) was read as MLLE-PAM2 inh 2.0, PABP polyA inh inactive and eIF4H FP inh 15.6.
`Cc1c(Cl)cccc1-c1ccc(/C=N/n2cnnc2)o1` gave MLLE-PAM2 inh 8.9, PABP polyA inh inactive, PERK inh 0.8, eIF4E-4G inh 3.0 and eIF4H FP inh -1.6.
Screening Cc1cccc(OCC(=O)Nc2nnc(-c3ccco3)s2)c1 returned MLLE-PAM2 inh 10.0, PABP polyA inh inactive, PERK inh 1.8, eIF4E-4G inh 1.8 and eIF4H FP inh 33.2.
For CC(O)c1nc2ccccc2n1C(C)c1ccccc1 (centres undefined) the results were MLLE-PAM2 inh -2.4, PABP polyA inh inactive and eIF4H FP inh -8.0.
Screening CC(=O)N1CCCC(C)(C(=O)N(C)Cc2cccc3ccccc23)C1 (centres undefined) returned MLLE-PAM2 inh -13.2.
Screening CCC(C)[C@H](NC(=O)C1(c2ccccc2)CCN(C(=O)OC(C)(C)C)CC1)C(=O)N[C@@H](C(=O)O)c1ccccc1 (some centres undefined) returned MLLE-PAM2 inh -3.3, PABP polyA inh inactive and eIF4H FP inh -8.7.
COc1ccccc1/C=C/C(=O)NCCc1ccccn1 was read as MLLE-PAM2 inh 5.7, PABP polyA inh inactive and eIF4H FP inh 11.4.
`CCOC(=O)C1=C(C)NC(C)=C(C(=O)OCC)C1C(=O)OCC(=O)NC1(C#N)CCCCC1` gave MLLE-PAM2 inh 14.8.
Screening C/C(=N\OCC(=O)OC(C)C(=O)Nc1ccc(C)c(S(=O)(=O)N2CCOCC2)c1)c1ccc2c(c1)OCO2 (centres undefined) returned MLLE-PAM2 inh -2.3.
Screening O=C1N=c2ccccc2=C1c1c(O)n(-c2cccc(F)c2)[nH]c1=O returned MLLE-PAM2 inh 37.8*, PABP polyA inh inactive, PERK inh 0.4, eIF4E-4G inh 15.7 and eIF4H FP inh 10.6.
`O=c1cc(-c2ccccc2)nc2cc(-c3ccco3)[nH]n12` gave MLLE-PAM2 inh 6.6, PABP polyA inh inactive, PERK inh 1.7, eIF4E-4G inh -1.4 and eIF4H FP inh 15.7.
Cc1ccc(NC(=O)CN2C(=O)S/C(=C/c3ccncc3)C2=O)cc1 was read as MLLE-PAM2 inh 47.9*, PABP polyA inh inactive and eIF4H FP inh 5.3.
Cc1ccc(S(=O)(=O)c2nnn(-c3cccc(F)c3)c2N)cc1 was read as MLLE-PAM2 inh 6.6, PABP polyA inh inactive, PERK inh 1.1, eIF4E-4G inh 5.0 and eIF4H FP inh -0.4.
COc1ccccc1NC(=S)NC(=O)/C=C/c1ccco1 was read as MLLE-PAM2 inh -1.0, PABP polyA inh active, PERK inh -0.3, eIF4E-4G inh -0.4 and eIF4H FP inh 77.3.
`O=C(O)CSCC(=O)N(Cc1ccccc1)c1nc(-c2ccccc2)c(-c2ccccc2)s1` gave MLLE-PAM2 inh -1.2, PABP polyA inh inactive and eIF4H FP inh 74.1*.
Screening CCOc1ccc(NC(=O)c2cc3ccccc3cc2O)cc1 returned MLLE-PAM2 inh 15.2, PABP polyA inh active, PERK inh 0.9, eIF4E-4G inh 5.5 and eIF4H FP inh 98.4*.
`CCOC(=O)c1sc(=S)n(-c2cc(F)ccc2F)c1N` gave MLLE-PAM2 inh 36.9, PABP polyA inh inactive, PERK inh 0.9, eIF4E-4G inh -3.0 and eIF4H FP inh 1.3.
For O=C1CC(N2CCN(Cc3ccc4c(c3)OCO4)CC2)C(=O)N1c1cccc(Cl)c1 (centres undefined) the results were MLLE-PAM2 inh -1.3, PABP polyA inh inactive, PERK inh 0.5, eIF4E-4G inh 65.6* and eIF4H FP inh -9.4.
O=c1[nH]ncc(N2CCN(C(c3ccccc3)c3ccccc3)CC2)c1Cl was read as MLLE-PAM2 inh -11.9, PABP polyA inh inactive, PERK inh -0.2, eIF4E-4G inh 7.8 and eIF4H FP inh -8.8.
For C[C@@H]1CN([C@@H](C)CO)C(=O)Cc2cc(NC(=O)C3CCCCC3)ccc2O[C@H]1CN(C)S(=O)(=O)c1ccccc1 the results were MLLE-PAM2 inh 9.2.
Screening Cc1cc(O)c(NC(=O)c2cccc([N+](=O)[O-])c2)cc1C returned MLLE-PAM2 inh 5.9, PABP polyA inh inactive, PERK inh 0.4, eIF4E-4G inh -2.7 and eIF4H FP inh -5.0.
`CCCCN(C(=O)COC(=O)CSc1ccc([N+](=O)[O-])cc1)c1c(N)n(CCC)c(=O)[nH]c1=O` gave MLLE-PAM2 inh 13.3.
O=C(O)C1Sc2[nH]c(=O)sc2C2c3cc(Cl)ccc3OC(=O)C12 (centres undefined) was read as MLLE-PAM2 inh 15.0, PABP polyA inh active, PERK inh 0.4, eIF4E-4G inh 10.4 and eIF4H FP inh 14.3.
O=C(Cc1cccs1)Nc1ccc(S(=O)(=O)N2CCCC2)cc1 was read as MLLE-PAM2 inh -7.4, PABP polyA inh inactive, PERK inh -0.3, eIF4E-4G inh 33.2* and eIF4H FP inh 19.9.
For Cc1ccc(N2CN=c3s/c(=C\c4ccccn4)c(=O)n3C2)cc1 the results were MLLE-PAM2 inh -29.3, PABP polyA inh inactive, PERK inh 3.1*, eIF4E-4G inh -3.7 and eIF4H FP inh -9.5.
`O=C(NC(=S)Nc1ccc(NC(=O)c2cccs2)cc1)c1ccco1` gave MLLE-PAM2 inh 21.2, PABP polyA inh inactive, PERK inh -0.7, eIF4E-4G inh -10.4 and eIF4H FP inh 0.6.
For COc1cccc(/C=C/C(=O)c2ccc(NC3=NCCCS3)cc2)c1 the results were MLLE-PAM2 inh -9.6, PABP polyA inh active, PERK inh 0.2, eIF4E-4G inh -2.1 and eIF4H FP inh active.

Screening results as filed in PubChem BioAssay.
